Compound activity from PubChem BioAssay.
Hits are enriched below; roughly 5.7% of the tested compounds scored in any of these assays.
D3 ag: D3 dopamine receptor (human) agonism; max activation, %; D3R DiscoveRx beta-arrestin cells, luminescence, 90 min; P35462; hit rate 0.58% among 410,000; AID 652048; in the data active = max activation above about 30%
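Cells at 1500/well, incubated overnight, then treated with pinned compounds (dopamine as control) for 90 min at 37 degrees C. DiscoveRx reagent added for 30 - 60 minutes at room temperature; luminescence read.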
DRD3 antagonist: antagonists of human D3 dopamine receptor; P35462; D3R cells, DiscoveRx beta-arrestin luminescence, antagonist mode; stronger effect = lower value; max response, negative = inhibition, %; hit rate 2.5% among 360,000; AID 652054; in the data active = max response below about -50%; inconclusive = no clear call, values can overlap the other calls
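Cells expressing the human receptor were seeded at 1500 cells/well, incubated overnight at 37 degrees C in 5% CO2, then exposed to library compounds with dopamine controls for 90 minutes at 37 degrees C before luminescent detection.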
ClpP mod: qHTS Assay for Activators of ClpP; ATP-dependent Clp protease proteolytic subunit (Bacillus subtilis (strain 168)), P80244; Potency, µM (series often up to 57.5 µM); AID 651965, 2013; purified B. subtilis ClpP, FRET peptide cleavage, 20 min; hit rate 1.9% among 340,000; active = well fitted falling curve with a large enough effect; inconclusive = small, poorly fitted or top-dose-only effect; inactive = no such curve, though single readings can be large or run the other way; also: the source files actives as falling curves though it sought activators and does not explain the sign; nearly all actives have a fitted effect of over 65% in size
Target sequence (P80244 whole entry, looked up): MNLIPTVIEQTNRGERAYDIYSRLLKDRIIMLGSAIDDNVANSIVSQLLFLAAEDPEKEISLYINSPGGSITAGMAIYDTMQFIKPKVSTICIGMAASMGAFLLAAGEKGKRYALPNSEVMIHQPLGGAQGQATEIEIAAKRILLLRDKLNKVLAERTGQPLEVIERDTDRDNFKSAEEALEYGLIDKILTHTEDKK
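Buffer: 100 mM Tris/HCl pH8, 100 mM KCl, 0.05% low protease BSA, 2.5% glycerol, 0.01% Tween-20. ClpP 10 microg/mL final; 20 min RT; delta FRET normalized to ADEP and DMSO controls.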
GLP1R cytotox: cytotoxicity counter-screen for GLP-1 receptor inverse agonists; HEK293 cAMP-luciferase reporter cells, luminescence, 24 h; Potency, µM (highest dose often 38.3 µM), actives largely listed as inhibitors; hit rate 0.13% among 410,000; AID 624418;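 also: loss of luciferase light is scored as toxicity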
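Quantitative HTS format, 1536 wells, 200 cells/uL seeded. Compounds: 23 nL, 24 h, 37 °C. Detection: luciferase reagent, luminescence at 12 min RT; decreased signal taken as cytotoxic.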
GLP-1R inv ag: acts as inverse agonist at human GLP-1 receptor. AID 624417. hit rate 1.6% among 410,000. Potency, µM (top dose mostly 38.3 µM), most hits filed as inhibitors. HEK293 GLP-1R CRE-luciferase, luminescence, 24 h; GLP-1R form is constitutively active; also: nearly all actives have a fitted effect of over 55% in size
Target sequence (P43220 whole entry, looked up): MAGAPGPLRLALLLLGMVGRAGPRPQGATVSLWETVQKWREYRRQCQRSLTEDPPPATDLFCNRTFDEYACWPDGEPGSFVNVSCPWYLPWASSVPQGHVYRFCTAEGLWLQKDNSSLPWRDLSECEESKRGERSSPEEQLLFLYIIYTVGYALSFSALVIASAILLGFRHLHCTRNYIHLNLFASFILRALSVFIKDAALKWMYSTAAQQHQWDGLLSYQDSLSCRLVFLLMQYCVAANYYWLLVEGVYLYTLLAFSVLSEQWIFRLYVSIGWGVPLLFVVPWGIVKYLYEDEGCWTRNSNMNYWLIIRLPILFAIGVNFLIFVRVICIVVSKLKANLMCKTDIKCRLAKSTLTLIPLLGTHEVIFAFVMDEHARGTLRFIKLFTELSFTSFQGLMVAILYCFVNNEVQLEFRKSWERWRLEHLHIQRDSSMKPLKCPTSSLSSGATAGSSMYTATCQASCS
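HEK293 cells stably co-expressing a cAMP-responsive luciferase reporter and constitutively active GLP-1R were seeded, incubated 12 h, then exposed to compounds for 24 h at 37 C. Luminescence was read 12 min after detection reagent; inverse agonists lower signal.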
GLP-1R agonist: agonists of human GLP-1 receptor. P43220. Potency, µM (series often up to 45.6 µM), most hits filed as activators. HEK293 GLP-1R CRE-luciferase, luminescence, 4-6 h; cells express a hypersensitive GLP-1R form. hit rate 0.007% among 380,000
Of the large screens only hits and unclear results are named; the others gave an inactive call. Unless noted, calls follow the shape of the dose curve; as a rule, active = well fitted curve in the direction sought with a large enough effect; inconclusive = small, poorly fitted or top-dose-only effect, or another doubt; inactive = no such curve, though single readings can be large; an effect the other way counts as inactive or inconclusive.

O=C1C=C(c2ccc(Oc3ccccc3)cc2)C[C@@H](c2ccc(F)cc2)C1	DRD3 antagonist -73, GLP-1R inv ag inconclusive
Cc1cc(C)cc(-n2ccnc2SCC(=O)Nc2ccc(C)c(Cl)c2)c1	GLP-1R inv ag 8.9µM (no result: DRD3 antagonist)
Cc1ccc(C(=O)CSc2nccn2-c2ccccc2)cc1	ClpP mod 28µM, GLP-1R inv ag inconclusive
COC(=O)c1sccc1S(=O)(=O)N(CC(=O)Nc1cc(F)ccc1F)c1ccc(C)c(C)c1	GLP-1R inv ag inconclusive (no result: DRD3 antagonist, GLP-1R agonist)
CC(C)c1cnc2c(c1SCC(=O)Nc1ccccc1C(F)(F)F)c(=O)n(C)c(=O)n2C	none (no result: DRD3 antagonist, GLP-1R agonist)
CC1(C(=O)OCC(=O)NC(=O)c2ccccc2)CC1(Cl)Cl (stereo not drawn)	none (no result: ClpP mod)
CCCC(=O)Nc1ccc2c(c1)nc(CCN1CCC(C)CC1)n2C	none
O=C(CN1CCN(S(=O)(=O)N2CCCCC2)CC1)Nc1ccc(Cl)c(Cl)c1	GLP-1R inv ag 8.9µM
Cc1cccc(-c2noc(-c3ccc(Cl)cc3[N+](=O)[O-])n2)c1	none
O=C(c1ccc(CSc2nc3ccncc3n2Cc2cccc(F)c2)cc1)N1CCCCC1	GLP-1R inv ag inconclusive (no result: DRD3 antagonist, GLP-1R agonist)
COc1cc(/C=N/NC(=O)c2ccccn2)ccc1OC(=O)c1ccc(Br)cc1	D3 ag 37
CC1CCCC(C)N1C(=O)CSc1nnnn1-c1cccc2c1CCCC2 (stereo not drawn)	GLP-1R inv ag 7.94µM
CCN(Cc1ccccc1)C(=O)Cn1c(=O)cc(C)c2c(C)nn(-c3cccc(F)c3)c21	ClpP mod inconclusive (no result: DRD3 antagonist, GLP-1R agonist)
CC(=O)Nc1ccc(NC(=O)CN2CCN(c3cccc(C(F)(F)F)c3)CC2)cc1	DRD3 antagonist -79.5
CC(C)c1ccc(OCC(=O)Nc2cc(-c3ccccc3)no2)cc1	none (no result: DRD3 antagonist, GLP-1R agonist)
CC(C)CC(=O)Nc1nc(-c2ccc(S(=O)(=O)N3CCOCC3)cc2)cs1	ClpP mod 31.6µM
c1ccc(-c2nc(-c3cccs3)[nH]c2-c2ccccc2)cc1	ClpP mod 32µM
COC[C@@H]1CCCN1c1ccc2c(c1)O[C@@H](COCc1ccccc1)CN([C@@H](C)c1ccccc1)S2(=O)=O	ClpP mod 14µM, GLP-1R inv ag inconclusive
COC(=O)c1[nH]c2cc(OC)ccc2c1NC(=O)c1ccc2c(c1)OCO2	none
Nn1c(-c2cccc(Br)c2)n[nH]c1=S	DRD3 antagonist -84.8
COc1cc(NC(=O)c2nccnc2N)cc(C(=O)Nc2cccc(C(F)(F)F)c2)c1	none
Cc1cc(C)c(OCC(=O)Nc2ccc(NC(=O)c3ccco3)cc2)c([N+](=O)[O-])c1	ClpP mod 31.6µM
CC(=O)NC(c1ccc(C)cc1)c1cc(Cl)c2cccnc2c1O (stereo not drawn)	DRD3 antagonist -79.3, GLP-1R inv ag inconclusive (no result: ClpP mod)
CCN(CC)c1ccc(/C=N/NC(=O)c2ccoc2C)c(O)c1	GLP-1R inv ag 3.5µM
Cn1c2ccccc2c2nnc(SCC(=O)Nc3cccc(C(=O)O)c3)nc21	none
Cc1ccc(Cl)cc1N1CCN(C(=O)c2cnn(C)c2C2CCN(C(=O)OC(C)(C)C)CC2)CC1	GLP-1R inv ag 10µM (no result: DRD3 antagonist, GLP-1R agonist)
CCOC(=O)c1c(C)nc2c(c(SC)nn2-c2ccccc2)c1N	ClpP mod 25µM
CN(C)CCNC(=O)C1CCN(c2ncnc3c2nc2n3CCCCC2)CC1	none (no result: DRD3 antagonist, GLP-1R agonist)
COc1cc2nc(N3CCCCC3)nc(NC3CCN(C)CC3)c2cc1OC	none (no result: D3 ag, DRD3 antagonist, GLP1R cytotox, GLP-1R inv ag, GLP-1R agonist)
Cc1ccc2nc(-c3ccc(NC(=O)COc4ccccc4)cc3)sc2c1	none (no result: DRD3 antagonist, GLP-1R agonist)
CCCCS/C(N)=N/N=C/c1cc(C)ccc1O	DRD3 antagonist -55, GLP-1R inv ag 10µM
COc1ccc(CCN2C(=O)/C(=C\c3ccco3)SC2=S)cc1OC	D3 ag 59 (no result: ClpP mod)
COc1cccc(Cc2nc3ccccc3nc2SCC(=O)Nc2ccccc2F)c1	none (no result: DRD3 antagonist, GLP-1R agonist)
COC(=O)CSc1nc2sc3c(c2c(=O)n1-c1ccccc1)CCN(C)C3	ClpP mod 18µM
O=C(CSc1cccc[n+]1[O-])Nc1ccccc1Oc1ccccc1	DRD3 antagonist inconclusive, GLP1R cytotox 0.794µM, GLP-1R inv ag inconclusive (no result: ClpP mod)
CCC(=O)c1ccccc1OCCN1CCN(Cc2ccccc2)CC1	DRD3 antagonist -84 (no result: ClpP mod)
CC1(Oc2ccccc2)CCN(Cc2ccc(-c3ccccn3)cc2)C1 (stereo not drawn)	DRD3 antagonist -79
COC(=O)c1cc(S(=O)(=O)NCC2CCN(Cc3ccc(F)cc3)CC2)c[nH]1	none
CC(C)(Oc1ccc(Cl)cc1)C(=O)NC1CCCCC1	ClpP mod 20µM, GLP-1R inv ag inconclusive
COc1ccc(OC)c(NC(=O)C2CCN(Cc3cnn(-c4ccccc4)c3-n3cccc3)CC2)c1	DRD3 antagonist -65
Cn1nc(C(F)(F)F)c(-c2ccc(Br)cc2)c1NC(=O)c1cccnc1	GLP-1R inv ag inconclusive
COc1ccc(N2CCN(S(=O)(=O)c3ccc4oc(=O)c5ncn(C)c5c4c3)CC2)cc1	none (no result: DRD3 antagonist, GLP-1R agonist)
O=C(Cn1ncn2c(cc3cc(F)ccc32)c1=O)NC1CCCCC1	none (no result: DRD3 antagonist, GLP-1R agonist)
CC(=O)Nc1cccc(-c2ccnc3c2CC(C(=O)NCc2cccc(Cl)c2)O3)c1 (stereo not drawn)	GLP-1R inv ag inconclusive
Cc1cccc(OCC(=O)Nc2ccc3c(C)cc(=O)oc3c2)c1	ClpP mod 12.6µM
O=C(CCl)Nc1cccc(S(=O)(=O)NC2=NCCCCC2)c1	GLP1R cytotox 11µM, GLP-1R inv ag inconclusive
COC(=O)c1sccc1S(=O)(=O)N(CC(=O)Nc1ccccc1C)c1ccc(Cl)cc1	GLP-1R inv ag inconclusive (no result: DRD3 antagonist, GLP-1R agonist)
Cc1ccnc(NC(=O)c2cc(S(=O)(=O)N3CCCCC3)ccc2Cl)c1	ClpP mod 22.4µM, GLP-1R inv ag inconclusive
Cc1c(Cl)cccc1NC(=O)Cn1nc(C(F)(F)F)c2c1CCC2	GLP-1R inv ag inconclusive (no result: DRD3 antagonist)
COc1ccc2c(C)c(C(=O)O)oc2c1	ClpP mod 25.1µM
Cc1cc(=O)n(Cc2cccc(Cl)c2)c2c1c(C)nn2-c1ccccc1	ClpP mod inconclusive (no result: DRD3 antagonist, GLP-1R agonist)
